Compound activity (PubChem BioAssay)
Only some compounds are listed: those with a hit (about 1.3% of all), similar ones and a draw of the others.
BRCT PPI red – BRCT-phosphoprotein interaction inhibition (red fluorophore). AID 892. Potency, µM (series often up to 76.9 µM), without a hit: at the highest dose activity change, negative = inhibition, usual class: inhibitors. BRCT-phosphopeptide binding, red fluorescence polarization. P38398. 0.03% of 75,000 active; also: % is scaled to controls: 0 for no effect and ±100 for the full control effect
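Fluorescence polarization: 100 nM His-tagged BRCA1 BRCT with 100 nM TAMRA-labelled phospho-BACH1 decapeptide, phosphate buffer pH 7.3 with 150 mM NaCl, DTT, 0.01% Tween 20; 12 min RT. Binding inhibition seen as FP decrease.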
USP2a inhib – USP2a (human) protease inhibition. USP2a enzymatic assay, qHTS inhibition. Potency, µM (titrated, usually from 38.3 µM), for the others: at the highest dose activity change, negative = inhibition, actives largely listed as inhibitors. 0.1% of 60,000 active. AID 927; also: potency is read from the fitted curve at half-maximal effect; nearly all actives have a fitted effect of over 60% in size
Target sequence (O75604 whole entry, looked up): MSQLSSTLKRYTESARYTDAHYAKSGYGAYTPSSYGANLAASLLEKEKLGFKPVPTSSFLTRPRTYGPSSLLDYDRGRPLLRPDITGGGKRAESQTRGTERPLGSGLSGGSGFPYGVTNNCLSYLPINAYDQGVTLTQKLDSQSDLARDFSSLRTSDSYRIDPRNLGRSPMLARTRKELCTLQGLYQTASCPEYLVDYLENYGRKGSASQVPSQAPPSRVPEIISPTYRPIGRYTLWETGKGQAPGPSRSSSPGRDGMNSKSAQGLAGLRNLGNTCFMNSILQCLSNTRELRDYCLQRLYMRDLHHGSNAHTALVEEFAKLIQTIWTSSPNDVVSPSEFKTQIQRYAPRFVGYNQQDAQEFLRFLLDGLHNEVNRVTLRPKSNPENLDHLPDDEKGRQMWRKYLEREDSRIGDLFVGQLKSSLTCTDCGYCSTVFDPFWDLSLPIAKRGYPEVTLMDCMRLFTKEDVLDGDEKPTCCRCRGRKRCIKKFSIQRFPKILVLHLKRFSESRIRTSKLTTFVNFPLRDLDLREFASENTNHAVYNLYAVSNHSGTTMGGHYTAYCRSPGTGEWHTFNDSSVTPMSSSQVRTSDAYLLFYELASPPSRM
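Inhibition is measured in a cell-free coupled assay with 20 nM USP2 core, 20 nM Ub-PLA2 and 20 uM NBD C6-HPC, 2.5 h incubation. Activity normalized to NEM control.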
DNA Pol III inh – blocks replication by bacterial DNA polymerase III holoenzyme; AID 603; reconstituted DNA polymerase III holoenzyme replication, biochemical; Potency, µM (top dose mostly 57.1 µM), for inactives: at the top dose activity change, negative = inhibition; 0.25% of 71,000 active; also: potency is read from the fitted curve at half-maximal effect; % is scaled to controls: 0 for no effect and ±100 for the full control effect
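Reconstituted *E. coli* holoenzyme (0.35 nM Pol III, 1 nM beta, 154 nM SSB, 2 nM primase) was preincubated with compound for 15 min at RT. Synthesis on 1.4 nM ssM13Gori ran 35 min, then was stopped with PicoGreen/EDTA and read as dsDNA fluorescence.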
YjeE inh – displaces an ADP probe from E. coli YjeE (TsaE); P0AF67; purified YjeE enzyme, qHTS inhibition assay; Potency, µM; 0.05% of 71,000 active; AID 605
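Fluorescence polarization of a BODIPY Texas Red–ADP probe (2 uM) bound to purified YjeE (10 uM) was read after 15 min room-temperature incubation with compounds. Loss of polarization marks inhibitors; ADP serves as titrated control.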
ERK AVP inh – inhibitors of vasopressin-stimulated ERK signaling pathway; Potency, µM (top dose mostly 57.5 µM), for inactives: top-dose activity, negative = inhibition, hits mostly inhibitors; AID 995; HEK293-V1b, vasopressin-stimulated pERK AlphaScreen; 0.99% of 72,000 active; also: potency is read from the fitted curve at half-maximal effect; % is scaled to controls: 0 for no effect and ±100 for the full control effect; nearly all actives have a fitted effect of over 55% in size
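Phosphorylated ERK1/2 detected via AlphaScreen bead proximity in lysates of V1b-expressing HEK293 cells given 25 nM vasopressin for 5 min after 30 min compound exposure (37 °C). AC50 from Hill equation; basal DMSO 0%, vasopressin 100%.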
BRCT inh green – BRCA1 BRCT-phosphoprotein interaction inhibition; P38398; BRCA1 BRCT-phosphopeptide binding, green fluorescence polarization; Potency, µM (titrated, usually from 76.9 µM), for the others: at the top dose activity change, negative = inhibition, usual class: inhibitors; 0.05% of 75,000 active;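 also: potency is read from the fitted curve at half-maximal effect; plate controls were peptide without protein for full effect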
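Compounds were incubated for 12 min at room temperature with a complex of 100 nM fluorescein-tagged pBACH1 decapeptide and 250 nM His-tagged BRCT protein. Buffer was phosphate pH 7.3 with EDTA, DTT and Tween 20. Disruption of binding lowers the polarization signal.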
The depositor's hits bear a star; ! = not confirmed by another sample; [ ] = dose if it differs, or a comment. Calls follow the shape of the dose curve; as a rule, active = well fitted curve in the direction sought with a large enough effect; inconclusive = small, poorly fitted or top-dose-only effect, or another doubt; inactive = no such curve, though single readings can be large; an effect the other way counts as inactive or inconclusive.

COC(=O)[C@H](C)NC(=O)Nc1ccc(OC)c(OC)c1 was read as BRCT PPI red 1%, USP2a inhib 4%, DNA Pol III inh -12%, YjeE inh inactive, ERK AVP inh -9% and BRCT inh green 0%.
`O=C(c1ccccc1)N1CCN(c2ccc(NCc3ccc4c(c3)OCO4)cc2)CC1` gave BRCT PPI red -1%, DNA Pol III inh -8%, YjeE inh inactive, ERK AVP inh 20µM* and BRCT inh green 0%.
`CC1=CC(C#N)(C#N)C(C#N)(C#N)C(c2ccccc2)N1` (centres undefined) gave BRCT PPI red -17%, USP2a inhib 2%, DNA Pol III inh -5%, YjeE inh 50µM*, ERK AVP inh -10% and BRCT inh green -6%.
`O=C(O)c1cc(O)c2c(c1)[C@H]([C@H]1c3cc(C(=O)O)cc(O)c3C(=O)c3c(O[C@@H]4OC(CO)C(O)C(O)C4O)cccc31)c1cccc(O[C@@H]3OC(CO)C(O)C(O)C3O)c1C2=O` (some centres undefined) gave BRCT PPI red 6.3µM*, USP2a inhib 13µM*, ERK AVP inh inconclusive and BRCT inh green -6%[3.08 µM].
COc1ccc(NC(=O)c2ccc(-c3ccc(-c4noc(C)n4)cc3C)cc2)cc1N1CCN(C)CC1 was read as BRCT PPI red 2%, USP2a inhib 24%, DNA Pol III inh -2%, YjeE inh inactive, ERK AVP inh 13µM*! and BRCT inh green -2%.
Screening O=C(NCCCN1CCOCC1)c1ccc(-n2c(=O)c(=O)[nH]c3ccccc32)cc1 returned BRCT PPI red 0% and BRCT inh green 0%.
For COc1ccc(C(=O)N2CCC3(CCCN(C(=O)NC(C)C)C3)CC2)cc1 the results were BRCT PPI red 1%, USP2a inhib 10µM*, DNA Pol III inh -4%, YjeE inh inactive, ERK AVP inh 3% and BRCT inh green -3%.
`O=C1c2ccccc2C(=O)c2c(NC3CCCCC3)ccc(Nc3ccc(S(=O)(=O)O)cc3)c21` gave BRCT PPI red -22%[15.4 µM], DNA Pol III inh -15%[11.4 µM], YjeE inh 13µM*, ERK AVP inh inconclusive and BRCT inh green -17%[15.4 µM].
COC(=O)C1=C(C)NC(C)=C(C(=O)OCCN(C)Cc2ccccc2)[C@@H]1c1cccc([N+](=O)[O-])c1 was read as BRCT PPI red -3%, USP2a inhib 6%, DNA Pol III inh -3%, YjeE inh inactive, ERK AVP inh 6% and BRCT inh green 2%.
Cc1ccc(S(=O)(=O)N2CCCC2C(=O)Nc2nc3ccccc3s2)cc1 (centres undefined) was read as BRCT PPI red -1%, USP2a inhib 46%, DNA Pol III inh 3%, YjeE inh inactive, ERK AVP inh -7% and BRCT inh green 0%.
For CCn1cc(C(=O)OCC(=O)OC2CC(C)CCC2C(C)C)c(=O)c2ccc(C)nc21 (centres undefined) the results were BRCT PPI red 0%, USP2a inhib -11%, DNA Pol III inh 6%, YjeE inh inactive, ERK AVP inh 25µM* and BRCT inh green -2%.
For Cc1cc(C(=O)CSc2nnc(N)s2)c(C)n1CCc1ccc(Cl)cc1 the results were BRCT PPI red -1%, USP2a inhib 13%, DNA Pol III inh -4%, YjeE inh inactive, ERK AVP inh 24% and BRCT inh green 1%.
COc1ccc(-c2cc(-c3ccc(OC)cc3)[nH]n2)cc1 was read as BRCT PPI red -2%, USP2a inhib 4%, DNA Pol III inh -4%, YjeE inh inactive, ERK AVP inh 3.2µM* and BRCT inh green 1%.
Cc1cccc2sc(NC(=O)CNS(=O)(=O)c3ccc(Br)s3)nc12 was read as BRCT PPI red -1%, USP2a inhib 12%, DNA Pol III inh 2%, YjeE inh inactive, ERK AVP inh 20µM* and BRCT inh green -1%.
For CC1=C(C(=O)O)N2C(=O)[C@@H](NC(=O)[C@@H](N)c3ccccc3)[C@@H]2SC1 the results were BRCT PPI red -1%[34.4 µM], USP2a inhib -7%[17.1 µM], DNA Pol III inh 3%[25.6 µM], YjeE inh inactive, ERK AVP inh 4%[25.7 µM] and BRCT inh green -2%[34.4 µM].
Screening CN1CCC[C@@H]1c1cccnc1.O=C(O)c1ccccc1O.O=C([OH2+])c1ccccc1O.O=C([OH2+])c1ccccc1O.O=C([OH2+])c1ccccc1O.[Cu] returned BRCT PPI red -1%[15.4 µM], DNA Pol III inh -5%[11.4 µM], YjeE inh inactive, ERK AVP inh -10%[11.5 µM] and BRCT inh green -1%[15.4 µM].
For NC(=O)C1=CN([C@@H]2O[C@@H](COP(=O)(O)OP(=O)(O)OC[C@@H]3O[C@H](n4cnc5c(N)ncnc54)[C@@H](OP(=O)(O)O)[C@@H]3O)[C@H](O)[C@@H]2O)C=CC1 the results were BRCT PPI red 2%, USP2a inhib 6%, DNA Pol III inh -10%, YjeE inh inactive, ERK AVP inh 16% and BRCT inh green -5%.
`Cc1cc(N)n2ncc(-c3ccccc3)c2n1` gave BRCT PPI red -3%, USP2a inhib -7%, DNA Pol III inh -4%, YjeE inh inactive, ERK AVP inh 25µM* and BRCT inh green -5%.
`O=C(NCCCCN1CCCC1)c1ccc(-n2c(=O)c(=O)[nH]c3ccccc32)cc1` gave BRCT PPI red -2% and BRCT inh green -1%.
Screening N#Cc1cccc(-c2nccc(NCc3ccccc3)n2)c1 returned BRCT PPI red -1%, USP2a inhib -9%, DNA Pol III inh 3%, YjeE inh inactive, ERK AVP inh -5% and BRCT inh green 0%.
For O=C(CSc1ncn[nH]1)Nc1nc(-c2ccccc2)ns1 the results were BRCT PPI red 0%, USP2a inhib 5%, DNA Pol III inh -7%, YjeE inh inactive, ERK AVP inh 8% and BRCT inh green 0%.
For CCC1(CC)NC(=O)N(CC(=O)Nc2sc3c(c2C(N)=O)CCC3)C1=O the results were BRCT PPI red -6%, USP2a inhib -13%, DNA Pol III inh 20µM*, YjeE inh inactive, ERK AVP inh -5% and BRCT inh green -1%.
For CCCCCCCCCCCCCCC/C=C\[C@H](O)[C@@H](NC(=O)CCCCCCCCCCCCC)OC (tested in a mixture with another compound) the results were BRCT PPI red 2%, USP2a inhib -3%, DNA Pol III inh -5%, YjeE inh inactive, ERK AVP inh 12% and BRCT inh green -2%.
For COc1cccc(-c2nc(NC3CCNCC3)c3ccccc3n2)c1 the results were BRCT PPI red -6%, USP2a inhib 28%, DNA Pol III inh 32µM*, YjeE inh inactive, ERK AVP inh inconclusive and BRCT inh green -1%.
For O=C(c1cc2ccccc2oc1=O)N1CCN(c2ccc(N3CCOCC3)nn2)CC1 the results were BRCT PPI red -2%, DNA Pol III inh -2%, YjeE inh inactive, ERK AVP inh -7% and BRCT inh green -2%.
